{"source": "ChEMBL document CHEMBL3988442", "about": "“University of Dundee, Small-Polar-MMV Screening Library” (2021)", "note": "Among all 38,000 compounds or so, about 1,200 (3.2%) showed an effect of 50% or more. The median lay at about -58%. The sample holds strong results, similar compounds and a random draw of the others, so the mix is not that of the screen.", "data": [{"system": "Plasmodium falciparum", "assay": "Calibr Malaria Delayed Death Assay SOP", "type": "functional, organism-based", "design": "scale not given: in the data most compounds retested in dose-response had high values", "settings": "concentration 4.99e-06 (unit not given; other assays of the set use mol/L)", "units": {"Percent Effect": "%"}, "values": [{"smiles": "Cn1cc(CN2CCc3ccc(=O)n(Cc4ccncc4)c3CC2)cn1.O=C(O)C(F)(F)F.O=C(O)C(F)(F)F", "Percent Effect": -100.7}, {"smiles": "O=C1CC(c2ccc(F)cc2)c2cnn(C3CCCC3)c2N1", "note": "(centres undefined)", "Percent Effect": -115.7}, {"smiles": "Cc1cc(C)cc(OCCN(C)C(=O)NC(C)c2nncn2C)c1", "note": "(centres undefined)", "Percent Effect": -106.2}, {"smiles": "O=C(COc1coc(CN2CCCCC2)cc1=O)Nc1cccc(Cl)c1", "Percent Effect": -36.85}, {"smiles": "CSCc1cc(F)ccc1CNCc1ncc[nH]1", "Percent Effect": -2.338}, {"smiles": "COc1ccc2[nH]cc(-c3ccnc(NC4CCCC4)n3)c2c1", "Percent Effect": 56.79}, {"smiles": "Cc1nc(CN2CC[C@@H](OCC3CC3)[C@@H]2Cc2cccnc2)cs1.O=C(O)C(F)(F)F.O=C(O)C(F)(F)F", "Percent Effect": 6.851}, {"smiles": "CCC(C)[C@H](N)c1nnc(SCC(=O)Nc2ccc(C)cc2C)o1.Cl", "note": "(some centres undefined)", "Percent Effect": -23.34}, {"smiles": "CN1CCC(N(C)C[C@H]2CC[C@@H](Cc3cccc(CO)c3)O2)CC1", "Percent Effect": -136}, {"smiles": "O=C(CC1CCCO1)NCCCC(=O)Nc1ccc(Cl)cc1", "note": "(centres undefined)", "Percent Effect": -29.37}, {"smiles": "COc1ccc(C(=O)C2CCCN(CCc3ccccc3)C2)c(OC)c1", "note": "(centres undefined)", "Percent Effect": 71.36}, {"smiles": "CCN1Cc2nc(OC)c(CNC(=O)C3CCCN(C)C3)cc2C1=O", "note": "(centres undefined)", "Percent Effect": -47.23}, {"smiles": "CC(NCC(=O)Nc1ccc(N2CCCCCC2)cc1)c1cccs1", "note": "(centres undefined)", "Percent Effect": 21.94}, {"smiles": "COc1ccc(COCC(O)CNC(=O)c2cc(C)oc2C)cc1", "note": "(centres undefined)", "Percent Effect": -54.86}, {"smiles": "COCC1CC2(CCN(C(=O)c3ccco3)CC2)CN1C(C)C.O=C(O)C(F)(F)F", "note": "(centres undefined)", "Percent Effect": 24.38}, {"smiles": "CC(C)Cc1ncc2c(n1)CN(c1cc(NC3CC3)nc(N)n1)C2", "Percent Effect": -26.11}, {"smiles": "O[C@@H]1CN(Cc2cc(Cl)cc3cccnc23)C[C@@H]1O", "Percent Effect": -71.8}, {"smiles": "Cc1cccc(NC(=O)C2CSc3ncc(C)c(=O)n3C2)n1", "note": "(centres undefined)", "Percent Effect": -106.9}, {"smiles": "Cc1nn(C)cc1-c1ccnc(N(C)Cc2noc(C(C)C)n2)n1", "Percent Effect": -38.19}, {"smiles": "Cn1ncc(C(=O)O)c1C(=O)Nc1nc2ccccc2s1", "Percent Effect": -36.51}, {"smiles": "CCc1ccccc1OCCN1CC[C@@]2(O)CCNC[C@H]2C1", "Percent Effect": -93.81}, {"smiles": "CCOc1cccc(CNC(=O)c2cnn(CC)c2C(F)(F)F)c1", "Percent Effect": -100.3}, {"smiles": "O=C(Nc1ccc(-n2cccn2)cc1)N1CCC(O)C1", "note": "(centres undefined)", "Percent Effect": -73.59}, {"smiles": "Cn1ncc2c(N[C@@H]3C[C@@H]4CC[C@H]3C4)nc(-c3ccncc3)nc21", "Percent Effect": -96.32}, {"smiles": "CCc1c(C)sc2ncnc(N3CC[C@@H](N4CCOCC4)[C@H](O)C3)c12", "Percent Effect": -5.608}, {"smiles": "COc1ccc(-c2cc(CNc3ncnc4c3CCNCC4)no2)cc1", "Percent Effect": 13.56}, {"smiles": "CN(C)CCn1c(=O)n(C)c(=O)c2ccccc21.Cl", "Percent Effect": -12.02}, {"smiles": "CCC1=N[C@@]2(CC[C@@H]3CN(Cc4ccccc4F)C[C@@H]32)C(=O)N1CC.O=C(O)C(F)(F)F", "Percent Effect": 37.33}, {"smiles": "O=C1NCCCC[C@@H]1NC(=O)C1(N2CCCCC2)Cc2ccccc2C1", "Percent Effect": -107.8}, {"smiles": "Cc1nn(C)cc1-c1cc(C(F)(F)F)nc(NC2CCCCC2)n1", "Percent Effect": -100.7}, {"smiles": "CC(C)N1Cc2c(C(=O)N3CCN(C)CC3)nn(C)c2C1", "Percent Effect": -111.4}, {"smiles": "CCc1ccccc1OCCN(C)C(=O)CN1CCCC1", "Percent Effect": 75.23}, {"smiles": "c1ccc(-c2cc(CN3CCCCCC3c3ccco3)on2)nc1", "note": "(centres undefined)", "Percent Effect": -88.84}, {"smiles": "Cc1nc2ccccc2nc1CN1CCOC(Cn2cccn2)C1", "note": "(centres undefined)", "Percent Effect": -57.9}, {"smiles": "Cc1noc(C)c1CN1CC[C@H]2OCC[C@@]2(C(=O)NC2CCCC2)C1.O=C(O)C(F)(F)F", "Percent Effect": 8.677}, {"smiles": "Cc1cc(C)n(-c2cncc(NCCC(=O)NC(C)C)n2)n1", "Percent Effect": -25.6}, {"smiles": "CC1N(c2cnn(C)c2)C(=O)COC12CCN(Cc1ccoc1)CC2", "note": "(centres undefined)", "Percent Effect": -59.84}, {"smiles": "CC(=O)Nc1c(C)noc1/C=C\\c1ccc(S(=O)(=O)N2CCCC2)cc1", "Percent Effect": 10.91}, {"smiles": "CN(CCC(N)=O)Cc1cc(Br)cs1", "Percent Effect": -77.34}, {"smiles": "CN1CCN(S(=O)(=O)c2ccc(Cl)c(Cl)c2)c2cnccc21", "Percent Effect": 89.32}, {"smiles": "COc1ccc(CNc2nc(C3CC3)nc3c(C)nn(C)c23)cc1", "Percent Effect": 25.99}, {"smiles": "COc1ccccc1COCC(O)CN(C)Cc1cccc(Cl)c1", "note": "(centres undefined)", "Percent Effect": -103.6}, {"smiles": "C[C@]1(O)CCN(Cc2cccnc2)C[C@@H]1Oc1cccc(F)c1", "Percent Effect": 9.643}, {"smiles": "COc1cc(F)ccc1C(C(=O)O)N(C)CCN1CCCC1", "note": "(centres undefined)", "Percent Effect": 71.25}, {"smiles": "Nc1nc2c(c(N3CCCC(CN4CCCC4=O)C3)n1)CCNCC2", "note": "(centres undefined)", "Percent Effect": -109.9}, {"smiles": "CN(C)C1CCN(c2cc(-c3ccccc3)nc3ccnn23)C1", "note": "(centres undefined)", "Percent Effect": 51.07}, {"smiles": "N#Cc1c(CN2CCCC2Cn2cccn2)cn2ccccc12", "note": "(centres undefined)", "Percent Effect": -64.03}, {"smiles": "Cc1ccc(CN(Cc2ccccn2)C(=O)[C@H]2CC[C@@H](N)C2)s1", "Percent Effect": -62.59}, {"smiles": "CN(Cc1ccon1)c1nc(-c2ccccn2)nc2c1CCNCC2", "Percent Effect": 75.26}, {"smiles": "COc1cccc(CNc2nc(C)cc(C)n2)c1OC", "Percent Effect": -94.43}, {"smiles": "O=C(O)C(F)(F)F.c1ccc(NC[C@@H]2CCC[C@@H]3CN(Cc4cccnc4)C[C@@H]32)nc1", "Percent Effect": 75.01}, {"smiles": "C=C(C)CNCC1(O)CCCN(Cc2ccc(F)c(F)c2)C1=O", "note": "(centres undefined)", "Percent Effect": -91.62}, {"smiles": "CCS(=O)(=O)N1CC[C@@H]2[C@H](CC1)N(Cc1cccnc1)CCS2(=O)=O.O=C(O)C(F)(F)F.O=C(O)C(F)(F)F", "Percent Effect": -78.89}, {"smiles": "CCCN1C(=O)CC(N2CCN(c3ccc(F)cc3)CC2)C1=O", "note": "(centres undefined)", "Percent Effect": -22.99}, {"smiles": "COc1ccc(S(=O)(=O)N2CCC(Cn3ccnc3)CC2)cc1", "Percent Effect": -82.14}, {"smiles": "CCCn1ncc(CN2C[C@@H]3CCCN3C[C@H]2Cc2ccccc2)c1C", "Percent Effect": 55.8}, {"smiles": "Cc1ccccc1C(NC(=O)NCC1(CO)CC1)C1CC1", "note": "(centres undefined)", "Percent Effect": -98.91}, {"smiles": "Cn1ccnc1CN1CCN(CC(O)c2ccc(F)c(F)c2)CC1", "note": "(centres undefined)", "Percent Effect": -68.2}, {"smiles": "Fc1ccccc1C1NCCc2cc3c(cc21)OCCO3", "note": "(centres undefined)", "Percent Effect": -25.34}, {"smiles": "CC(C)(C)C(=O)N1C[C@H](c2ccsc2)[C@H]2CN(Cc3cccs3)CC[C@H]21.Cl", "Percent Effect": 27.72}, {"smiles": "COc1ccccc1OC1CCN(Cc2ccc(N(C)C)nc2)CC1", "Percent Effect": -79.91}, {"smiles": "Cc1nc(C2CCCN2C(=O)CCCn2cncn2)no1", "note": "(centres undefined)", "Percent Effect": -14.54}, {"smiles": "CN(C)CCOCC1CN(Cc2cccs2)Cc2ccnn2C1.O=C(O)C(F)(F)F.O=C(O)C(F)(F)F.O=C(O)C(F)(F)F", "note": "(centres undefined)", "Percent Effect": 62.34}, {"smiles": "COc1cccc(CNCc2c(C)nc3sc(C)cn23)c1OC", "Percent Effect": 20.21}]}]}
